A549 viability = Nrf2 qHTS screen for inhibitors: counterscreen for cytotoxicity. Potency, µM (doses to about 46 µM), usual class: inhibitors. AID 504648, 2011. A549 ARE-Fluc cells, CellTiter-Fluor viability, 18-24 h. hit rate 0.16% among 390,000
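Cytotoxicity counterscreen: CellTiter-Fluor fluorescence was measured in A549 ARE_Fluc cells after 18-24 h of compound exposure in a concentration series. The subsequent BugLite luminescent read reports ARE-luciferase activity.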
TGFb SMAD3 inh = qHTS for Inhibitors of TGF-b; HepG2 CAGA-GFP TGF-b/SMAD3 reporter, GFP fluorescence, 18 h; TGF-beta stimulated, 500 pg/mL final; Potency, µM (titrated, usually from 46.1 µM), usual class: inhibitors; hit rate 1.2% among 410,000; AID 588855, 2011; also: nearly all actives have a fitted effect of over 65% in size
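HEPG2 CAGA-GFP cells (1000/well, DMEM with 1% FBS) were pre-incubated 2 h at 37 degrees C, given compound by pin tool, then stimulated with TGF-beta at 500 pg/mL final for 18 h before per-cell GFP fluorescence imaging.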
HepG2 viability = qHTS for Inhibitors of TGF-b: Cytotox Counterscreen; HepG2 CAGA-GFP viability, ATP luminescence, 18 h; hit rate 0.76% among 410,000; Potency, µM (highest dose often 46.1 µM), most hits filed as cytotoxic
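HepG2 CAGA-GFP cells (1000/well, DMEM with 1% FBS) received compound, then TGF-beta at 500 pg/mL final, and were incubated 18 hours at 37 degrees C. Viability was read by CellTiter-Glo luminescence. Media-only wells were set as complete cell-killing and DMSO as no toxicity.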
Nrf2 activator = qHTS of Nrf2 Activators; Potency, µM (top dose mostly 46.1 µM), usual class: activators; AREc32 ARE-luciferase reporter (MCF7-derived line), luminescence, 24 h; hit rate 0.31% among 410,000; AID 624171, 2012; also: nearly all actives have a fitted effect of over 65% in size
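AREc32 cells carrying an ARE-driven firefly luciferase, 1000 cells/well in OPTI-MEM with 5% FBS, dosed after overnight attachment and incubated 24 hr at 37 deg C. Steady-Glo luminescence read after 30 min at RT.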
Nrf2 inh = Nrf2 qHTS screen for inhibitors; A549 ARE-Fluc reporter, luciferase luminescence, 18-24 h; Potency, µM (series often up to 46 µM), hits mostly inhibitors; hit rate 2.1% among 360,000; AID 504444, 2011; also: nearly all actives have a fitted effect of over 60% in size
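In this cell-based qHTS, ARE-driven firefly luciferase in A549 cells reports Nrf2 activity; the luminescent signal after BugLite lysis is the measured value, with a prior CellTiter-Fluor read for cell health.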
Hits are given with their value; [ ] = remark or other dose. Sampled rows, rich in hits. Any-hit rate of the full collection: about 3.6%. Calls follow the shape of the dose curve; as a rule, active = well fitted curve in the direction sought with a large enough effect; inconclusive = small, poorly fitted or top-dose-only effect, or another doubt; inactive = no such curve, though single readings can be large; an effect the other way counts as inactive or inconclusive.

What do the screens show for `CCN1CCN(C2=C(NS(=O)(=O)c3ccc(Br)cc3)C(=O)c3ccccc3C2=O)CC1`?
A549 viability: inactive; TGFb SMAD3 inh: 13µM; HepG2 viability: 18µM; Nrf2 activator: inactive; Nrf2 inh: inactive

Results for COc1ccc(C2CC(=O)c3c(C)nc(N4CCN(Cc5ccccc5)CC4)nc3C2)cc1OC (configuration not stated) ?
TGFb SMAD3 inh: inconclusive; HepG2 viability: inactive; Nrf2 activator: inactive; Nrf2 inh: 18.4µM

What do the screens show for `CCOC(=O)c1cc([N+](=O)[O-])cc([N+](=O)[O-])c1Sc1ncnc2nc[nH]c12`?
A549 viability: inconclusive; TGFb SMAD3 inh: 13µM; HepG2 viability: inactive; Nrf2 activator: inactive; Nrf2 inh: inactive

How did CC(=O)N1CCN(c2ccc(NC(=O)c3ccc(N4CCCC4)c([N+](=O)[O-])c3)cc2Cl)CC1 do in these assays?
A549 viability: inactive; TGFb SMAD3 inh: inactive; HepG2 viability: inactive; Nrf2 activator: inactive; Nrf2 inh: 23.1µM

What do the screens show for `O=C(c1cccc(S(=O)(=O)N2CCN(c3ccccc3)CC2)c1)N1CCCC(C(F)(F)F)C1` (configuration not stated)?
A549 viability: inactive; TGFb SMAD3 inh: inconclusive; HepG2 viability: inactive; Nrf2 activator: inactive; Nrf2 inh: 13µM

How did CN(C)/C=N/NC(=O)c1ccccc1 do in these assays?
A549 viability: inactive; TGFb SMAD3 inh: inactive; HepG2 viability: inactive; Nrf2 activator: inactive; Nrf2 inh: inactive

What do the screens show for `O=C(C1CCCCC1)N1CCc2[nH]c3ccc(F)cc3c2C1`?
A549 viability: inactive; TGFb SMAD3 inh: inconclusive; HepG2 viability: inactive; Nrf2 activator: inactive; Nrf2 inh: inactive

Results for COc1ccc(OCCCC(=O)Nc2nc(-c3ccccn3)cs2)cc1 ?
A549 viability: inactive; TGFb SMAD3 inh: inactive; HepG2 viability: inactive; Nrf2 activator: inactive; Nrf2 inh: inconclusive

Results for CCCS(=O)(=O)N1CCN=C1SCc1ccc(C)cc1 ?
A549 viability: inactive; TGFb SMAD3 inh: inactive; HepG2 viability: inactive; Nrf2 activator: inactive; Nrf2 inh: inactive

How did COc1cccc(N/C(SCc2cccc([N+](=O)[O-])c2)=C(/C#N)C(N)=O)c1 do in these assays?
A549 viability: inactive; TGFb SMAD3 inh: inconclusive; HepG2 viability: 14.1µM; Nrf2 activator: inconclusive; Nrf2 inh: inconclusive

What do the screens show for `COCCN(C(=O)COC(=O)c1cc2ccccc2cc1O)c1c(N)n(Cc2ccccc2)c(=O)[nH]c1=O`?
A549 viability: inactive; TGFb SMAD3 inh: inconclusive; HepG2 viability: inactive; Nrf2 activator: inactive; Nrf2 inh: inactive

Results for COc1ccc(OC)c(Nc2nc(NCCO)c3ccccc3n2)c1 ?
A549 viability: inactive; TGFb SMAD3 inh: inactive; HepG2 viability: inactive; Nrf2 activator: inactive; Nrf2 inh: inactive

What do the screens show for `O=C(Nc1ccccc1F)c1ccc(CN2CCc3ccccc3C2)cc1`?
A549 viability: inactive; TGFb SMAD3 inh: inconclusive; HepG2 viability: inactive; Nrf2 activator: inactive; Nrf2 inh: inactive

What do the screens show for `OC(c1ccccc1)(c1nc(-c2ccc(Cl)cc2)cs1)C(F)(F)F` (configuration not stated)?
TGFb SMAD3 inh: inconclusive; HepG2 viability: 16µM; Nrf2 activator: inactive

What do the screens show for `Cc1ccc(-n2nc3c(=O)n(C(C)C(=O)NCc4ccccc4Cl)nc(C)c3c2C)cc1` (configuration not stated)?
A549 viability: inactive; TGFb SMAD3 inh: inconclusive; HepG2 viability: inactive; Nrf2 activator: inactive; Nrf2 inh: 15µM

What do the screens show for `O=C(Nc1ccc(Cl)cc1)N1CCN(c2ncccn2)CC1`?
A549 viability: inactive; TGFb SMAD3 inh: inactive; HepG2 viability: inactive; Nrf2 activator: inactive; Nrf2 inh: inactive

Results for Cc1cccc(/C=C/c2onc(C)c2[N+](=O)[O-])n1 ?
A549 viability: 18µM; TGFb SMAD3 inh: inactive; HepG2 viability: inactive; Nrf2 activator: inactive; Nrf2 inh: 15µM

What do the screens show for `CCOc1ncccc1C(=O)NNC(=O)c1ccc(NS(=O)(=O)c2cccs2)cc1`?
A549 viability: inactive; TGFb SMAD3 inh: inactive; HepG2 viability: inactive; Nrf2 activator: 2.5µM; Nrf2 inh: inactive

Results for Cc1ccc2nc(N3C(=O)C(O)=C(C(=O)c4ccco4)C3c3cccs3)sc2c1 (configuration not stated) ?
A549 viability: 15µM; TGFb SMAD3 inh: inconclusive; HepG2 viability: inactive; Nrf2 activator: inconclusive; Nrf2 inh: inconclusive

Results for Cc1cc2ccccn2c1C(=O)Nc1ccc(Cl)cc1 ?
A549 viability: inactive; TGFb SMAD3 inh: inactive; HepG2 viability: inactive; Nrf2 activator: inconclusive; Nrf2 inh: inconclusive

Results for Oc1c(N=Nc2ccccc2)sc2ccccc12 ?
A549 viability: inactive; TGFb SMAD3 inh: inactive; HepG2 viability: inactive; Nrf2 activator: 2.8µM; Nrf2 inh: inactive

How did O=S1(=O)Nc2c(cc(Cl)c3ccc(Cl)nc23)-c2ccccc21 do in these assays?
A549 viability: inactive; TGFb SMAD3 inh: inactive; HepG2 viability: inactive; Nrf2 inh: inactive

What do the screens show for `O=c1[nH]c(Sc2ccc([N+](=O)[O-])cc2[N+](=O)[O-])nc2ccccc12`?
A549 viability: inactive; TGFb SMAD3 inh: 14.1µM; HepG2 viability: 11.2µM; Nrf2 activator: inconclusive; Nrf2 inh: inactive

Results for COc1ccc(-c2cc(-c3ccccc3)n[nH]2)c(O)c1 ?
A549 viability: inactive; TGFb SMAD3 inh: inconclusive; HepG2 viability: inactive; Nrf2 activator: inactive; Nrf2 inh: inconclusive

How did CCN(CCCNC(=O)COc1cc(=O)n(CC)c2ccccc12)Cc1ccccc1 do in these assays?
A549 viability: inactive; TGFb SMAD3 inh: inactive; HepG2 viability: inactive; Nrf2 activator: inactive; Nrf2 inh: inactive

Results for COc1ccc2cc(S(=O)(=O)N3CCCCC3)ccc2c1S(=O)(=O)N1CCCCC1 ?
A549 viability: inactive; TGFb SMAD3 inh: inconclusive; HepG2 viability: inactive; Nrf2 activator: inactive; Nrf2 inh: 16.4µM

Results for Oc1ccccc1C1SC(c2ccccc2O)SC(c2ccccc2O)S1 (configuration not stated) ?
A549 viability: inactive; TGFb SMAD3 inh: inconclusive; HepG2 viability: 22µM; Nrf2 activator: inactive; Nrf2 inh: inactive

What do the screens show for `CC(C)CC(=O)Nc1ccc(C(=O)NNC(=S)NC(=O)C2CCCCC2)cc1`?
A549 viability: inactive; TGFb SMAD3 inh: inactive; HepG2 viability: inactive; Nrf2 activator: inactive; Nrf2 inh: 8.2µM

What do the screens show for `CC1Cc2cc(S(=O)(=O)NCc3ccccc3)ccc2N1C(=O)C1CC1` (configuration not stated)?
A549 viability: inactive; TGFb SMAD3 inh: inactive; HepG2 viability: inactive; Nrf2 activator: inactive; Nrf2 inh: inconclusive

From PubChem
